PubChem BioAssay (NCI)
Compounds without any hit were thinned out: in the full panel of roughly 83,000, 20% have a hit.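 Testing used 96-well plates and a 48-hour single-concentration exposure. Example: -40 means 40% of the starting cells died.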 Values without a mark were called inactive. Active and inactive are the calls of the source. Rule for the calls: active = growth percent below 10; inactive = the rest.

What was measured:
Experiment in all cases: NCI-60 one-dose screen, 48 h (100 = growth as untreated, 0 = no growth, -100 = all killed)
Details in all cases: 10 µM unless noted
[1] = tested on: NCI-H23 lung
[2] = tested on: NCI-H226 lung
[3] = tested on: NCI-H322M lung
[4] = tested on: HOP-62 NSCLC
[5] = tested on: NCI-H460 lung
[6] = tested on: HOP-92 NSCLC
[7] = tested on: NCI-H522 lung
[8] = tested on: A549/ATCC NSCLC
[9] = tested on: 786-0 renal
[10] = tested on: COLO 205 colon

Row | SMILES | growth [1] | growth [2] | growth [3] | growth [4] | growth [5] | growth [6] | growth [7] | growth [8] | growth [9] | growth [10]
1 | C#Cc1cccc(Nc2ncnc3cc4c(cc23)OCCOCCOCCO4)c1 | 80.5% | 71.3% | 1.86% (active) | 56.1% | 76.6% | 49.4% | 0.957% (active) | 42.7% | 51.7% | 86.8%
2 | NC1=Nc2ccccc2N(O)N1 | 102% | 98.2% | 96.8% | 80.9% | 110% | 107% | 71.7% | 74.3% | 101% | 105%
3 | Cc1ccc(N=C2CSc3nnc(-c4csc5c4CCCC5)n3N2)cc1 | 41% | 69.5% | 57.9% | 27.9% | 11.8% | 67.7% | 29% | 26.5% | 32.3% | -4.99% (active)
4 | CC(=Nc1ccccc1)C1=C(O)C(Cc2ccccc2)NC1=O (stereo not given) | -1.27% (active) | 15.4% | 45.7% | 16.7% | 3.86% (active) | -9.07% (active) | -15.4% (active) | -28.9% (active) | 8.26% (active) | -71.8% (active)
5 | COc1ccc2c(CCCc3ccc(Cl)cc3Cl)c3[n+](cc2c1OC)CCc1cc2c(cc1-3)OCO2 | -12.2% (active) | 14.6% | 35.9% | 13.8% | 4.66% (active) | 0.488% (active) | -12.4% (active) | 11.9% | 16.5% | -59.6% (active)
6 | Cc1cc(-c2cc(OC(=O)c3ccccc3)ccc2Cl)cc2nnc(Nc3ccc(OCCN4CCCC4)cc3)nc12 | 78.9% | 78.6% | 102% | 50.2% | 81.6% | 40.8% | 49.2% | 69.4% | 98.9% | 62.8%
7 | FC(F)(F)c1ccc(CNc2ccc(Cc3c[nH]c4ncc(Cl)cc34)cn2)cn1 | 23.7% | 9.04% (active) | 33.2% | 23.1% | 44.5% | 37.7% | 9.44% (active) | 5.16% (active) | -49.3% (active) | -72.4% (active)
8 | O=C(CNc1nc(-c2ccc(Cl)cc2)cs1)Nc1ccc(-c2nc3ccccc3s2)cc1 | 87.6% | 80.3% | 91.6% | 106% | 91.3% | 92.9% | 93.1% | 99% | 109% | 93.8%
9 | CN(C)CCOC(=O)Nc1nc2ccc(Sc3ccccc3)cc2[nH]1 | 44% | 61.8% | 36.9% | 29.1% | 13% | 41.8% | -24% (active) | 38.7% | 42.2% | 8.53% (active)
10 | COC(=O)[C@]12CC[C@@H](C)[C@H](C)[C@@H]1C1=CC[C@@H]3[C@@]4(C)C(C#N)=CC(C)=C4CC[C@@]3(C)[C@]1(C)CC2 | 78.2% | 82.7% | 108% | 113% | 89.3% | 91.7% | 78.1% | 92.2% | 93% | 86.1%
11 | COC(=O)[C@@H](C)CNS(=O)(=O)N(c1cc(C(F)(F)F)cc(C(F)(F)F)c1)C1CCN(Cc2ccc(F)cc2)CC1 | 66.8% | 70.1% | 79% | 79% | 62.3% | 47.8% | 56.1% | 54% | 59.7% | -43.2% (active)
12 | CS(=O)(=O)N1CCN(Cc2cc3nc(-c4cccc5[nH]ncc45)nc(N4CCOCC4)c3s2)CC1 | 37.7% | 39.3% | -6.73% (active) | 30.9% | 23.2% | -17.1% (active) | 20.8% | 8.23% (active) | -7.35% (active) | 1.08% (active)
13 | CCNCCNc1cc(-c2ccc(Cl)c(Cl)c2)c(C#N)c2nc3ccccc3n12 | -72.8% (active) | -74.2% (active) | -83.5% (active) | -75.6% (active) | -71.2% (active) | -85.8% (active) | -78.1% (active) | -87.3% (active) | -84.8% (active) | -83.7% (active)
14 | CCc1ccc(C2=C(O)C(=O)C(c3ccc(CC)cc3)=C(O)C2=O)cc1 | -17.4% (active) | -3.98% (active) | -19.6% (active) | -12.8% (active) | -19.8% (active) | -47.9% (active) | -20.7% (active) | -58.3% (active) | 0.0366% (active) | 5.7% (active)
15 | CC(C)OP(=O)(CCC(=O)c1c[nH]c2ccccc12)OC(C)C | 96.8% | 94% | 103% | 88.1% | 114% | 95.5% | 86.9% | 68.7% | 109% | 103%
